Shown are actives, neighbours in structure and some others; about 31% of the full set was active somewhere.
CYP2C19 inhib: human CYP2C19 inhibition; inhibition, % at 5 µM; 21% of 96,000 active; AID 778; P33261; CYP2C19 Supersomes, luciferin-H EGE luminescence, 30 min;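 active = CYP2C19 inhibition above a set limit at 5 µM in the primary screen, cut at about 50% in these data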;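 also: plate controls were negative control wells for no effect and 2.5 mM tranylcypromine positive control for full effect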
CYP2C9 activ: activators of human CYP2C9; P11712; recombinant CYP2C9, luciferin-H conversion, luminescence; hits give high values; factor 1 = untreated enzyme, 0 = blocked; activation factor at 5 µM; 1.4% of 96,000 active; AID 1024;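 active = activation factor of 2 or more for CYP2C9 at a 5 µM dose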;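 also: 0 = sulfaphenazole-blocked wells and 1 = vehicle-only wells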
Target sequence (P11712 whole entry, looked up): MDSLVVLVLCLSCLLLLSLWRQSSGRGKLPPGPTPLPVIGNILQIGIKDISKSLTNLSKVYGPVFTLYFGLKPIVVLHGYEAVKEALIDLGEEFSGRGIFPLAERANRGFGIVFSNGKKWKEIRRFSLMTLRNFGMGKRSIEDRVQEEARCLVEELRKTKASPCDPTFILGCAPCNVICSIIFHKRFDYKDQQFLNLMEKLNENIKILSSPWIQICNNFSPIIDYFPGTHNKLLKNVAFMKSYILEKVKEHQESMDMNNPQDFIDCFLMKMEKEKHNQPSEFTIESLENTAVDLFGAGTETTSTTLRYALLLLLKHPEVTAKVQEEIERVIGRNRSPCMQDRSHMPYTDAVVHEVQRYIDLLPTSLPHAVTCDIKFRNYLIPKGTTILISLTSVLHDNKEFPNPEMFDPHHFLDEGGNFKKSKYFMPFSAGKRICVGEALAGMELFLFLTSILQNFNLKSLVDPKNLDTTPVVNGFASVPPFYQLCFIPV
CYP2C9 inhib: inhibitors of human CYP2C9 | CYP2C9 Supersomes, luciferin-H conversion, luminescence | inhibition, % at 5 µM | 20% of 96,000 active;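 active = blocking of liver enzyme CYP2C9 beyond about 50% at 5 µM, limit read from the data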
CYP2C19 act: cytochrome P450 2C19 (human) activation | P33261 | recombinant CYP2C19, luciferin-H EGE luminescence; hits give high values; 0 = fully inhibited enzyme, 1 = untreated enzyme | activation factor at 5 µM | 96,000 tested, under 10 active | AID 1025;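 active = activation factor of at least 2 at 5 µM in the primary screen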;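 also: 0 = wells with 2.5 mM tranylcypromine and 1 = vehicle-only wells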
PLAP activator: activates human placental alkaline phosphatase; purified PLAP enzyme, luminescent substrate read-out; hits give high values; activation fold at 20 µM; 1.2% of 96,000 active; AID 696; in the data active = activation fold above about 2
Active calls of the source: *; · = no result shown.

SMILES	CYP2C19 inhib	CYP2C9 activ	CYP2C9 inhib	CYP2C19 act	PLAP activator
O=C1COc2ccccc2N1Cc1ccccc1Cl	80*	0.8	22	0.2	0.9
O=C(COc1ccc(S(=O)(=O)NCc2ccccc2)cc1)NCC1CCCO1 (stereo not drawn)	-2	0.9	5	1	0.9
CC(C)Oc1cccc(C(=O)NC(=S)Nc2ccc3c4c(cccc24)CC3)c1	-16	1.7	-71	1.2	0.9
CNc1nc(CCN2C(=O)c3ccccc3C2=O)cs1	82*	0.9	7	0.2	1.1
Nc1cc(C(=O)OCC(=O)NCc2ccco2)ccc1Cl	60*	0.6	44	0.4	1.3
O=C(N/N=C/c1cccc(F)c1)c1cc(-c2ccco2)nc2ccccc12	9	0.8	18	0.9	1.1
COc1ccc(Cl)cc1-c1n[nH]c(=S)o1	-4	1.1	-7	1	1.2
COc1ccccc1NC(=O)CN(c1ccc(C23CC4CC(CC(C4)C2)C3)cc1)S(C)(=O)=O	3	0.4	64*	1	1
COC(=O)C1CCN(S(=O)(=O)Cc2ccccc2)CC1	63*	1.1	-13	0.4	1.3
COc1ccc(N(CC(=O)Nc2ccc3c(c2)OCCO3)S(=O)(=O)c2c(C)nn(C)c2C)cc1	55*	0.3	74*	0.5	1.6
CCOc1ccc2nc(NC(=O)CN3CCC(n4nnc5cc(C(F)(F)F)ccc54)CC3)sc2c1	-10	1.1	-11	1.1	1
CCC(=O)Nc1ccc2oc(-c3cccc(C)c3)nc2c1	83*	1.2	-23	0.2	1.5
COc1ccc(S(=O)(=O)N2CCCC(C(=O)NCc3ccccn3)C2)cc1Cl (stereo not drawn)	36	1.6	-59	0.6	1.2
N#CCC1c2ccccc2CCN1C(=O)Nc1ccc(Cl)cc1 (stereo not drawn)	55*	0.7	34	0.5	0.8
O=C(Cn1c(=O)n(Cc2ccco2)c(=O)c2c3c(sc21)CCCC3)Nc1ccccc1	72*	0.2	80*	0.3	1.6
Cc1ccc(-c2nc3sc4c(c3c(=O)n2N)CC(C)(C)OC4)cc1	-16	0.9	10	1.2	0.9
Cc1cc(CCN2CCC(=O)NC2=S)ccc1OC(C)C	80*	0.7	25	0.2	0.9
CS(=O)(=O)Cc1nc2ccccc2oc1=O	64*	0.6	45	0.4	1.4
Cc1ccc(SCCNC(=O)c2ccc(C)c(S(=O)(=O)Nc3ccccc3C)c2)cc1	67*	0.3	68*	0.3	1.2
CC1=C(C(=O)OC2CCCCC2)C(c2ccco2)n2ncnc2N1 (stereo not drawn)	73*	0.5	52*	0.3	1.1
COCCSc1ccccc1C(=O)Nc1nncs1	0	1	-2	1	1
CC12C(=O)N(Cc3ccccc3)C(=O)C1C1C=CC2C1 (stereo not drawn)	89*	0.8	20	0.1	0.9
CC(Sc1nc2ccccc2o1)C(=O)O (stereo not drawn)	12	0.9	15	0.9	1.3
COc1ccccc1C(=O)NCCc1nc2ccccc2n1C	97*	1.1	-13	0	1.1
COc1ccccc1NS(=O)(=O)c1ccc2oc(SC3CCOC3=O)nc2c1 (stereo not drawn)	53*	0.6	40	0.5	1.4
SMILES	CYP2C19 inhib	CYP2C9 activ	CYP2C9 inhib	CYP2C19 act	PLAP activator
NC(=O)SCC(=O)Nc1cccc(Cl)c1	43	0.8	18	0.6	1.5
Cc1cc(Cl)c(S(=O)(=O)Nc2ccccn2)cc1OCC(N)=O	-19	1.2	-19	1.2	1.1
CCn1nnnc1SCC(=O)NCc1cccs1	10	1	-5	0.9	1
COc1ccc2c(c1)-c1ccccc1S(=O)(=O)N2C(C)=O	14	0.9	14	0.9	1.1
CCOC(=O)c1c(C)oc2c1c(C(c1ccncc1)N1CCOCC1)c(O)c1ccccc12 (stereo not drawn)	98*	0	97*	0	1.4
Oc1ccc(NCc2ccccc2OCc2ccccc2F)cc1	52*	0.5	47	0.5	0.8
CCc1ccc(N(C(C)=O)C2C=CS(=O)(=O)C2)cc1 (stereo not drawn)	27	0.9	12	0.7	1
N#CC(c1nc2ccccc2nc1N1CCCC1)S(=O)(=O)c1cccs1 (stereo not drawn)	26	0.3	75*	0.7	1.4
c1coc(CN=C2NC(=NCc3ccco3)c3ccccc32)c1	55*	0.6	40	0.4	1.3
COc1ccc(N2C(=O)c3ccc(NC(C)=O)cc3C2=O)cc1	12	0.4	55*	0.9	0.9
CC1Cc2ccccc2N1S(=O)(=O)c1cnc[nH]1 (stereo not drawn)	92*	0	98*	0.1	1.1
Cc1c(C(N)=O)sc(N)c1C(=O)OC(C)C	21	0.8	16	0.8	0.9
CC(=O)c1ccc(NC(=O)Nc2cccc(Cl)c2)cc1	3	0.8	24	1	0.9
Cc1cc(N2CCCCCC2)nc2ccccc12	21	1	0	0.8	0.8
O=C(NCc1ccco1)c1ccc2nc3sc4c(c3c(=O)n2c1)CCCC4	19	0.6	40	0.8	1.3
COc1ccc(OC)c2sc(NC(=O)C3=COCCO3)nc12	13	0.7	31	0.9	1
Cc1cc(C)cc(NC(=O)CSc2nc3c(c(=O)n2C)SC(C)C3)c1 (stereo not drawn)	1	0.8	18	1	0.9
CC1CCN(C(=O)c2cc(-c3ccccc3O)on2)CC1	67*	1.2	-19	0.3	1
Cc1ccc(S(=O)(=O)N2CCN(c3nc(C)c4c(c3C#N)CC(C)(C)OC4)CC2)cc1	77*	0.2	83*	0.2	1.8
COC(=O)COc1ccc(C(=O)OC)cc1	81*	0.7	29	0.2	0.9
Cc1ccc(Cl)cc1NC(=O)CCn1cccc1	18	1.2	-21	0.8	1
COC(=O)C1C(C(C)C)N(c2ccccc2)OC1(C)O (stereo not drawn)	56*	1	-2	0.4	1.2
CCCN(CCO)Cc1ccc2ccccc2c1	52*	1	4	0.5	1.3
Cc1c(C(=O)NCCN2CCOCC2)oc2ccc(S(=O)(=O)N3CCCCCC3)cc12	10	0.7	27	0.9	1.6

Compound activity (PubChem BioAssay)
